About 21,000 targets were measured; listed, in parts, are those with the largest changes and a random draw of the rest.
Compound: CC1Cc2ccccc2N1C(=O)C1CCCN(C1)C(=O)CCl (mixture of isomers) [TRIM25 ligand 11 (diastereomer mixture)]
Assay: probe-labelled cysteine peptide fold change vs DMSO (competition) (log2 fold change); higher = less target engagement (more negative = stronger competition)
Details: THP-1, incubation time: 4 h
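Further: competitive chemoproteomic profiling in live THP-1 cells with an iodoacetamide desthiobiotin (IA-DTB) probe, comparing probe-labelled peptide intensities in compound-treated cells against DMSO-treated controls.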

Chain of UniProt P51790 (P51790 whole entry): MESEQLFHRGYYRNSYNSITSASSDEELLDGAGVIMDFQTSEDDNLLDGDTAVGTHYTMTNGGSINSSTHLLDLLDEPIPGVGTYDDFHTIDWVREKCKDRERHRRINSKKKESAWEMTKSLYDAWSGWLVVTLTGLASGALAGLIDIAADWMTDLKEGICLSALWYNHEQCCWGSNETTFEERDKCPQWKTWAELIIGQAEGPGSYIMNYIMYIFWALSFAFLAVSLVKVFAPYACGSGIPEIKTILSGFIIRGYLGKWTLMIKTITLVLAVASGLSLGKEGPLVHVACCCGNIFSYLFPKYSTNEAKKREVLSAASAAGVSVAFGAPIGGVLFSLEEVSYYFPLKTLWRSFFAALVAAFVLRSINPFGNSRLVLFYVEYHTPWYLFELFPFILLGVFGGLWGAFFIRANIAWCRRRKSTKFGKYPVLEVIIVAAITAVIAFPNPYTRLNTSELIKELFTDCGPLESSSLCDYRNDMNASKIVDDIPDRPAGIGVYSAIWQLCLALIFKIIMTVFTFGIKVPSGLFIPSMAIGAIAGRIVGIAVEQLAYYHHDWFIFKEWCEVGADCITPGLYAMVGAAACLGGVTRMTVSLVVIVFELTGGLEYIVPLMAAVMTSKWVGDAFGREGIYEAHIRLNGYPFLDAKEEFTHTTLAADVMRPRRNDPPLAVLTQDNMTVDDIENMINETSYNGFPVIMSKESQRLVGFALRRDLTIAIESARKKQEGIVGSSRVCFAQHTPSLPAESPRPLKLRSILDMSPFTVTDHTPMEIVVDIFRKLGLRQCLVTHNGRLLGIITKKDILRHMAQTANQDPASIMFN
Chain of UniProt Q96JB2 (Q96JB2 whole entry, looked up): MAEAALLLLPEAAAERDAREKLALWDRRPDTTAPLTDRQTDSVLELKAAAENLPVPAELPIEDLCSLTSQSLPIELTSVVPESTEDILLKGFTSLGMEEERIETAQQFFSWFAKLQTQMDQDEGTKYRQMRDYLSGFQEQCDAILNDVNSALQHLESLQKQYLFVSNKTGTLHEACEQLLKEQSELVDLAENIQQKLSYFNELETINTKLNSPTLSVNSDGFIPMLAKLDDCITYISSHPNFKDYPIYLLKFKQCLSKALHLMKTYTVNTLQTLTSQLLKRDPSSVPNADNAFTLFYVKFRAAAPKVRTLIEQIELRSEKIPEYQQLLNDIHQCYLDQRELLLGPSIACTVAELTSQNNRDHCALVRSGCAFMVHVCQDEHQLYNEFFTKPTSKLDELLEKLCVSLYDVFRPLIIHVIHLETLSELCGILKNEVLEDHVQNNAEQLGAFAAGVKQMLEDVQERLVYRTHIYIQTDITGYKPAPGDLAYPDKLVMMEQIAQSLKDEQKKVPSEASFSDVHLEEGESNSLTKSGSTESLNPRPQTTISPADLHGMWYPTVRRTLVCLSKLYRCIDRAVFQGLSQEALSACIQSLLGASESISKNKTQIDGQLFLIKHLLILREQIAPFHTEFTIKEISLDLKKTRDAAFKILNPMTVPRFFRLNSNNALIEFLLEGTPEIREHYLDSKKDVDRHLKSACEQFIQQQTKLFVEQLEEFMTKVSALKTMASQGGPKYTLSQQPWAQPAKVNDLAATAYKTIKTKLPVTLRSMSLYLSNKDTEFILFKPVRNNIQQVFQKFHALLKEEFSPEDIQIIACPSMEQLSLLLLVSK
Chain of UniProt O75909 (O75909 whole entry, looked up): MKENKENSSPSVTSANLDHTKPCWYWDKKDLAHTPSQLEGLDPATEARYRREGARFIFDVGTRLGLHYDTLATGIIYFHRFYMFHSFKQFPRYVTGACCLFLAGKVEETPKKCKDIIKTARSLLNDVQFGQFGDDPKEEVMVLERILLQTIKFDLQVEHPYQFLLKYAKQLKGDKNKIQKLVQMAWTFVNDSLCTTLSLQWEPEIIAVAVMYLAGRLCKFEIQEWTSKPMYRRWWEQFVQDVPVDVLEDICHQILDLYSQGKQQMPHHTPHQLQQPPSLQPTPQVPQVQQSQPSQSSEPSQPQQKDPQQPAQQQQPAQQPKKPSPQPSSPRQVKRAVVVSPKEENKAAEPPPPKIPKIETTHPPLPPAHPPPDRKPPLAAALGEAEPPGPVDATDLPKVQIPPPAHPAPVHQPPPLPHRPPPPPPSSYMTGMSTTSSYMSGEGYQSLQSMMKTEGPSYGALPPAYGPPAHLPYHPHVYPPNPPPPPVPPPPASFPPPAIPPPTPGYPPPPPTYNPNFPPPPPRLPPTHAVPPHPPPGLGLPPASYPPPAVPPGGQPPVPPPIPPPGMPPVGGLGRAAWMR
Chain of UniProt P48643 (P48643 whole entry, looked up): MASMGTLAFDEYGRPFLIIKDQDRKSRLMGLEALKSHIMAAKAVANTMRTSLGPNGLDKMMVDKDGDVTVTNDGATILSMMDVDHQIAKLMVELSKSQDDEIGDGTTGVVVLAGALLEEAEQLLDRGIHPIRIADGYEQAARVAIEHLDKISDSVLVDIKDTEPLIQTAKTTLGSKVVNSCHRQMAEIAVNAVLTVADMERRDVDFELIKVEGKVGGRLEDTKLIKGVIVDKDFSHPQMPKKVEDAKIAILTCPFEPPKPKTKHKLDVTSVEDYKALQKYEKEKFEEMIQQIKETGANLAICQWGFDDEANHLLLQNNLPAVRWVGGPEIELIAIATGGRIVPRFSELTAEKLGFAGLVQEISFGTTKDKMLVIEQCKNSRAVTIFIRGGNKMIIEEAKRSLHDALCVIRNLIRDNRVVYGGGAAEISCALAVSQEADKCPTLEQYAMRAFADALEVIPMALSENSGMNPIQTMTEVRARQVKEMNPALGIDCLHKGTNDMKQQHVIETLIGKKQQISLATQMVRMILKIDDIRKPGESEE
Chain of UniProt Q99439 (Q99439 whole entry, looked up): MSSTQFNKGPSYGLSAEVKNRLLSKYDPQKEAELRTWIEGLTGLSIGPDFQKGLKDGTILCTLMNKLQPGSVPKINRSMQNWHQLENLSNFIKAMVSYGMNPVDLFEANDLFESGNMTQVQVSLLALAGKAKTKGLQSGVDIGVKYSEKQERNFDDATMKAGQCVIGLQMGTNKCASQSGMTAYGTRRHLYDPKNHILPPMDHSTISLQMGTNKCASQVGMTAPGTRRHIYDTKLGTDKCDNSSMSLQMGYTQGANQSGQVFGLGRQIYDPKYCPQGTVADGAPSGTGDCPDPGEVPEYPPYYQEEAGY
Chain of UniProt Q14790 (Q14790 whole entry, looked up): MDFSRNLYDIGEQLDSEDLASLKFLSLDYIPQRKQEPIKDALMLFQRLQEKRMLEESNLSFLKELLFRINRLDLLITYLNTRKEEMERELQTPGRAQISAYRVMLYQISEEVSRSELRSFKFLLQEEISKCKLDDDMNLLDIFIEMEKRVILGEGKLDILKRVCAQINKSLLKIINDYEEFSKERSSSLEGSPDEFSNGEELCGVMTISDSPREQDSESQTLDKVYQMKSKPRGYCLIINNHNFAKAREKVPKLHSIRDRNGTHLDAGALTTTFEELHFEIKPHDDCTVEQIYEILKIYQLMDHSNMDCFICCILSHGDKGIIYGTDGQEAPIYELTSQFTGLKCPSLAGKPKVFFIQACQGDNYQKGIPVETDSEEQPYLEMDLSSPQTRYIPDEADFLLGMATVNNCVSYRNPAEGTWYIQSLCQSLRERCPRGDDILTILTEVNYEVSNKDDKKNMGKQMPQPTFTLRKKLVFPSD
Chain of UniProt Q9BX70 (Q9BX70 whole entry, looked up): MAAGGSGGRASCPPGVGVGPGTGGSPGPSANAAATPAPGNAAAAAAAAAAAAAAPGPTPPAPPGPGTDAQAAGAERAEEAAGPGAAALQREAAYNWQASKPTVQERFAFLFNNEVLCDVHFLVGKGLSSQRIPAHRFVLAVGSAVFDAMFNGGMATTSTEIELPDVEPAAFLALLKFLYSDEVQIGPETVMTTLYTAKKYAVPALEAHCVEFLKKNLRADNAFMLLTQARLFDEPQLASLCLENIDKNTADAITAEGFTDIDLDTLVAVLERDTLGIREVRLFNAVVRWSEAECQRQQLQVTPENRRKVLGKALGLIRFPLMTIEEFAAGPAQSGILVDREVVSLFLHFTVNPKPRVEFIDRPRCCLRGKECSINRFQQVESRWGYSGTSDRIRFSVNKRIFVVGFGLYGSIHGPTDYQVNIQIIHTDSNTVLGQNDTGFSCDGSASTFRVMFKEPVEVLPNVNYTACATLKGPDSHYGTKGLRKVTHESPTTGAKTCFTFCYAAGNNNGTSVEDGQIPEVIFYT
Chain of UniProt Q9Y232 (Q9Y232 whole entry, looked up): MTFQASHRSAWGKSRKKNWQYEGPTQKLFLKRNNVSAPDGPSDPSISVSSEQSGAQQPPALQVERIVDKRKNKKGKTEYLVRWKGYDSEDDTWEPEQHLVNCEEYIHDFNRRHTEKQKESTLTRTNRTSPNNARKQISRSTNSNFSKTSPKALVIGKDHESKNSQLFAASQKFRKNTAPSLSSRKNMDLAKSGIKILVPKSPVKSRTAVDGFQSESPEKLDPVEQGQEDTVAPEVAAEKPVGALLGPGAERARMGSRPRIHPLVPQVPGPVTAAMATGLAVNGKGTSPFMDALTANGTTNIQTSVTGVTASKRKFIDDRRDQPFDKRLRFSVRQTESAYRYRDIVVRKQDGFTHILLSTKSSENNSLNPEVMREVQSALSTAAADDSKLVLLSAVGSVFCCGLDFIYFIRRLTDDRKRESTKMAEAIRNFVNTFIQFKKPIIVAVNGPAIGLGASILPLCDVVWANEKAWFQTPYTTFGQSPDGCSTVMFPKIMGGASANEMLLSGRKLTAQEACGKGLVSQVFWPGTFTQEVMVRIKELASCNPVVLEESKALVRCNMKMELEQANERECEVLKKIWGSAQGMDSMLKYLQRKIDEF
Chain of UniProt P23528 (P23528 whole entry, looked up): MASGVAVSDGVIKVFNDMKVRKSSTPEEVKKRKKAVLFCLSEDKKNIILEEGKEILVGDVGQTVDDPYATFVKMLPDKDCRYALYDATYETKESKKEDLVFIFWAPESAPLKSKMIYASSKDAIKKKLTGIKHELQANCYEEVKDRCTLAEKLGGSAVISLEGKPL

Row | Target | probe-labelled cysteine peptide fold change (10 µM) | probe-labelled cysteine peptide fold change (50 µM)
1 | CCNK_O75909_99_YVTGACCLFLAGK (UniProt O75909) | 0.1 | 0.32
2 | CLCN3_P51790_733_VCFAQHTPSLPAESPRPLK (UniProt P51790) | 0.0602 | 0.0245
3 | CCAR1_Q8IX12_937_DLLMAFVYFDQSHCGYLLEK (UniProt Q8IX12) | 0.653 | 0.739
4 | CNOT4_O95628_175_AIQCVNNVVVDGR (UniProt O95628) | 0.0992 | 0.172
5 | CAMK2G_Q13555_7_ATTATCTR (UniProt Q13555) | 0.042 | -0.225
6 | CNN2_Q99439_61_DGTILCTLMNK (UniProt Q99439) | 0.00655 | 0.0892
7 | COPA_P53621_1148_KILSACEK (UniProt P53621) | -0.616 | -0.459
8 | CASP8_Q14790_345_CPSLAGKPK (UniProt Q14790) | -0.0611 | -0.0798
9 | BZW2_Q9Y6E2_97_MTNHCVFSANEDHETIR (UniProt Q9Y6E2) | 0.0541 | -0.0628
10 | COG3_Q96JB2_363_ELLLGPSIACTVAELTSQNNRDHCALVR (UniProt Q96JB2) | -0.436 | 0.793
11 | COPS7B_Q9H9Q2_157_NQLLEVDFCIGR (UniProt Q9H9Q2) | -0.0213 | -0.0864
12 | BTBD2_Q9BX70_241_LFDEPQLASLCLENIDK (UniProt Q9BX70) | 0.22 | 0.0147
13 | CCT5_P48643_181_VVNSCHR (UniProt P48643) | 0.109 | 0.0213
14 | CHKB_Q9Y259_85_CSLPDHLPSVGEEPREVLLR (UniProt Q9Y259) | -0.301 | -0.0104
15 | CFL1_P23528_139_KLTGIKHELQANCYEEVK (UniProt P23528) | -0.632 | -0.503
16 | CDYL_Q9Y232_571_MELEQANERECEVLK (UniProt Q9Y232) | -0.0968 | -0.0996
17 | CNOT8_Q9UFF9_148_HEEEGIDTLHFAELLMTSGVVLCDNVK (UniProt Q9UFF9) | 0.648 | 0.338

Source: the supplement of paper PMC12067093, “Discovery and optimisation of a covalent ligand for TRIM25 and its application to targeted protein ubiquitination” (Chemical Science, 2025)
